The whole screen tested about 1,300 compounds, of which about 25 (2%) were called active. The sample holds actives, similar compounds and a random draw of the others, so the mix is not that of the screen. How the calls were made is not given here.

This note sets out measurements from PubChem BioAssay AID694 (Emory University Molecular Libraries Screening Center, 2007).

For this assay, the target named is Estrogen receptor (Homo sapiens) (UniProt P03372). Nature of the assay: ERα coactivator peptide binding inhibitors, primary screen, biochemical, LOPAC library, TR-FRET (AID 694).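 Further: receptor was agonist-bound with estradiol present during the assay.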 To be noted: TR-FRET ERalpha-coactivator peptide binding, stronger effect = higher value.
Chain of Estrogen receptor (Homo sapiens) (P03372 whole entry, looked up): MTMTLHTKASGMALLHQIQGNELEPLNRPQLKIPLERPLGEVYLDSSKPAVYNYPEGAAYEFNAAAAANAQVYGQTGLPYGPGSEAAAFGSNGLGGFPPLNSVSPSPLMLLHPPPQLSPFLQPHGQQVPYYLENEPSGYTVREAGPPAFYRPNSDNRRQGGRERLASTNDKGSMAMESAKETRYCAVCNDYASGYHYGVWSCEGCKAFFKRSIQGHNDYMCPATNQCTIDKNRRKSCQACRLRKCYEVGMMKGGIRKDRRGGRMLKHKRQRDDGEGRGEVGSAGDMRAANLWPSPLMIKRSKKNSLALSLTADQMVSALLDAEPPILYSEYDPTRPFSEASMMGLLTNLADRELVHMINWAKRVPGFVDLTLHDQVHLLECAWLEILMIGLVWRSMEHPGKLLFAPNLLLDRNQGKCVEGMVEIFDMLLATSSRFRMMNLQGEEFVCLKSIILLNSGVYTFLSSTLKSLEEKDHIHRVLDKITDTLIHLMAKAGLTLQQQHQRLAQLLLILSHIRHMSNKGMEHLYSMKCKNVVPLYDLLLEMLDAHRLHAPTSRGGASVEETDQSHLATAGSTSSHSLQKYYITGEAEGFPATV

Consider `CC(=O)N1CCN(c2ccc(OC[C@H]3CO[C@](Cn4ccnc4)(c4ccc(Cl)cc4Cl)O3)cc2)CC1`, for which the inhibition (commonly the drop in the measured response relative to a control, in per cent) reads like this: (at 45 µM) -0.23% (inactive); (inhibition, at 15 µM) 1.67%.
For the molecule `NC[C@@H]1O[C@H](C23CC4CC(CC(C4)C2)C3)Cc2c1ccc(O)c2O`, the inhibition is 6.83% (inactive) (at 45 µM) and -1.93% (inhibition, at 15 µM).
As to `Oc1cc2c(c(Cl)c1O)CCNCC2c1ccccc1` (centres undefined), the inhibition by setting is: (at 45 µM) -1.88% (inactive); (inhibition, at 15 µM) 4.73%.
For `C[C@@H](Oc1ccc(Oc2cnc3ccc(Cl)cc3n2)cc1)C(=O)O`, in that order: -0.82% (inactive) and -2.92%.
For `COc1ccccc1N1CCN(CCCNc2cc(=O)n(C)c(=O)n2C)CC1`, in that order: 4.48% (inactive) and 2.87%.
In the same order, the values of `OCC1O[C@H](O)C(Cl)C(O)C1O` (some centres undefined) are 2.62% (inactive) and 2.64%.
Consider `CN1CCN(c2nc3cc(C(F)(F)F)ccc3n3cccc23)CC1`, for which the inhibition was -8.98% (inactive) (at 45 µM) and -4.03% (inhibition, at 15 µM).
In the same order, the values of `O=C(Cc1ccc(Cl)c(Cl)c1)OCCN1CCCC1` are -23.1% (inactive) and -1.83%.
For `Oc1cc(O)cc(/C=C/c2ccc(O)c(O)c2)c1`, in that order: 70.5% (inactive) and 32.3%.
For `OCC1NCC(O)C(O)C1O` (centres undefined), in that order: -2.36% (inactive) and -2.41%.
On to `C[C@@H](NC(=O)/C(C#N)=C/c1ccc(O)c(O)c1)c1ccccc1`, for which the inhibition was 2.49% (inactive) (at 45 µM) and 3.07% (inhibition, at 15 µM).
For `CC(C)C[C@H](NC(=O)[C@@H](O)[C@H](N)Cc1ccccc1)C(=O)O`, in that order: -3.72% (inactive) and 0.08%.
Turning to `Nc1nc2c(nc(Br)n2C2OC3COP(=O)(O)O[C@@H]3C2O)c(=O)[nH]1` (some centres undefined), the inhibition (at 45 µM) is -3.13% (inactive) and the inhibition (inhibition, at 15 µM) worked out at -2.06%.
In the same order, the values of `Cc1c(CC(C)(C)C(=O)O)n(Cc2ccc(Cl)cc2)c2ccc(F)cc12` are 9.14% (inactive) and 5.8%.
In the case of `Nc1ccc(N2C(=O)c3ccccc3C2=O)c(Cl)c1`, the inhibition reads like this: (at 45 µM) -4.66% (inactive); (inhibition, at 15 µM) -3.36%.
In the same order, the values of `Nc1nc(OCc2ccccc2)c2[nH]cnc2n1` are -3.48% (inactive) and -5.45%.
In the same order, the values of `N=C(N)SCCc1cccc(CCSC(=N)N)c1` are -4.03% (inactive) and -3.18%.
As for `COc1cc(/C=C(\C#N)C(=O)c2ccc(O)c(O)c2)cc(I)c1O`, the inhibition (at 45 µM) is 28.7% (inactive) and the inhibition (inhibition, at 15 µM) is 13.7%.
In the same order, the values of `NC(=NCCC[C@H](N)C(=O)O)NO` are 3.2% (inactive) and 2.74%.
For `[N-]=[N+]=Nc1ccc(C(=O)CSC[C@H](NC(=O)CC[C@H](N)C(=O)O)C(=O)NCC(=O)O)cc1`, in that order: 75.4% [fluorescence artefact?] (active) and 74%.
For `CC(=O)N[C@@H](CS)C(=O)O`, in that order: -7.68% (inactive) and -8.08%.
As to `CC(C)COCC(CN(Cc1ccccc1)c1ccccc1)N1CCCC1` (centres undefined), the inhibition is -5.09% (inactive) (at 45 µM) and 4.06% (inhibition, at 15 µM).
For `Cc1cc(N)c2ccccc2[n+]1CCCCCCCCCC[n+]1c(C)cc(N)c2ccccc21`, the inhibition is 19.8% (inactive) (at 45 µM) and 30.1% (inhibition, at 15 µM).
Consider `OC[C@H]1O[C@@H](n2cnc3c(N[C@H]4CC5CCC4C5)ncnc32)[C@H](O)[C@@H]1O` (some centres undefined), for which the inhibition runs as follows: (at 45 µM) -7.11% (inactive); (inhibition, at 15 µM) -3.27%.
Turning to `COc1ccc2[nH]c(I)c(CCNC(C)=O)c2c1`, the inhibition runs as follows: (at 45 µM) -2.05% (inactive); (inhibition, at 15 µM) -4.11%.
`Cc1cc2c(cc1Cl)N(C(=O)Nc1ccnc3ccccc13)CC2`: the inhibition was -4.11% (inactive) (at 45 µM) and 1.97% (inhibition, at 15 µM).
For `CC(=O)O[C@H]1CC2(C)[C@@H](C[C@@H](O)[C@H]3[C@@]4(C)CC[C@@H](O)[C@@H](C)[C@@H]4CC[C@@]32C)C1=C(CCC=C(C)C)C(=O)O` (some centres undefined), in that order: 80.4% (inactive) and 14.2%.
In the same order, the values of `CSc1nc(N)c2ncn([C@@H]3O[C@H](COP(=O)(O)OP(=O)(O)OP(=O)(O)O)[C@H](O)C3O)c2n1` (some centres undefined) are -1.74% (inactive) and -5.35%.
In the case of `CC(=O)SCC[N+](C)(C)C`, the inhibition reads like this: (at 45 µM) 0.72% (inactive); (inhibition, at 15 µM) -4.29%.
For `O=S(=O)(O)C1CCNCC1`, in that order: 1.25% (inactive) and 4.59%.
In the case of `Cc1cccc(/C=C/c2ccccc2)n1`, the inhibition (at 45 µM) is 4.39% (inactive) and the inhibition (inhibition, at 15 µM) is 12.3%.
In the same order, the values of `Brc1ccc([C@H]2CN3CCSC3=N2)cc1` are -14.5% (inactive) and -5.52%.
Regarding `CCCn1c(=O)c2[nH]c(-c3ccc(OCC(=O)Nc4ccc(C#N)cc4)cc3)nc2n(CCC)c1=O`, the inhibition (at 45 µM) is 46.8% (inactive) and the inhibition (inhibition, at 15 µM) is 8.2%.
For `OC[C@H]1O[C@@H](n2cnc3cncnc32)[C@H](O)[C@@H]1O`, in that order: -0.26% (inactive) and -1.71%.
For `O=C(Nc1cc(C(=O)Nc2ccc(S(=O)(=O)O)cc2S(=O)(=O)O)cc(C(=O)Nc2ccc(S(=O)(=O)O)cc2S(=O)(=O)O)c1)Nc1cc(C(=O)Nc2ccc(S(=O)(=O)O)cc2S(=O)(=O)O)cc(C(=O)Nc2ccc(S(=O)(=O)O)cc2S(=O)(=O)O)c1`, in that order: 22.9% (inactive) and 17.2%.
For `N=C(N)c1ccc(OCCCCCOc2ccc(C(=N)N)cc2)cc1` (tested in a mixture with another compound), in that order: 3.73% (inactive) and 1.26%.
Turning to `NCCCCNS(=O)(=O)c1cccc2c(Cl)cccc12`, the inhibition is, setting by setting: (at 45 µM) -24.3% (inactive); (inhibition, at 15 µM) 2.07%.
In the same order, the values of `NC(N)=NC(N)=Nc1cccc(Cl)c1` are -5.64% (inactive) and -4.32%.
As for `COc1ccc(/C=C/C(=O)Nc2ccccc2C(=O)O)cc1OC`, the inhibition (at 45 µM) was 3.42% (inactive) and the inhibition (inhibition, at 15 µM) is 4.38%.
For `OC[C@H]1O[C@@H](n2cnc3c(NC4CCCCC4)ncnc32)[C@H](O)[C@@H]1O`, in that order: -1.41% (inactive) and -1.34%.
For `CC(C)[C@@H]1NC(=O)[C@H](CCCCN)NC(=O)[C@@H](Cc2c[nH]c3ccccc23)NC(=O)[C@H](Cc2ccc(O)cc2)NC(=O)[C@H](C)N(C)C(=O)[C@H](Cc2ccccc2)NC1=O`, in that order: 5.89% (inactive) and -1.62%.
As for `Cc1nc(N=Nc2cc(S(=O)(=O)O)c3cc([N+](=O)[O-])cc(S(=O)(=O)O)c3c2)c(COP(=O)(O)O)c(C=O)c1O`, the inhibition reads like this: (at 45 µM) 60.6% (inactive); (inhibition, at 15 µM) 46.2%.
